The supplement of paper PMC10811239

System: LEGO organoid PTCC (PTEN-/-; TP53-/-; CDKN2A-/-; CDKN2B-/-)
Assay: bioluminescence (viable cell) signal fold change after vs before treatment, normalised to DMSO (ratio); higher = more tumour cell growth / less inhibition
Settings: 10 µM; treatment time 6 days
Protocol: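 Luc2-labelled iPSC-derived glioblastoma-like organoids (LEGOs, genotypes PT = PTEN-/-;TP53-/-, PTCC = plus CDKN2A/B-/-, PTN = plus NF1-/-) were treated with 10 uM drug for 6 days (applied every other day) at 37 C. Bioluminescence imaging was done before treatment and 2 days after the last dose. BLI signals were normalised to the DMSO control on the same day and then to the pre-treatment signal (N=3).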

SMILES | bioluminescence
CC(C)c1c(C(=O)Nc2ccccc2)c(-c2ccccc2)c(-c2ccc(F)cc2)n1CC[C@@H](O)C[C@@H](O)CC(=O)[O-].CC(C)c1c(C(=O)Nc2ccccc2)c(-c2ccccc2)c(-c2ccc(F)cc2)n1CC[C@@H](O)C[C@@H](O)CC(=O)[O-].[Ca+2] [Atorvastatin Calcium] | 0.222
Nc1[nH]c(=O)ncc1F [Fluorocytosine] | 1.01
O=C1CCc2ccc(OCCCCN3CCN(c4cccc(Cl)c4Cl)CC3)cc2N1 [Aripiprazole] | 0.382
COc1ccc(Cl)cc1C(=O)NCCc1ccc(S(=O)(=O)NC(=O)NC2CCCCC2)cc1 [Glyburide] | 1.51
CO/N=C(\C(=O)N[C@@H]1C(=O)N2C(C(=O)[O-])=C(CSc3nc(=O)c([O-])nn3C)CS[C@H]12)c1csc(N)n1.CO/N=C(\C(=O)N[C@@H]1C(=O)N2C(C(=O)[O-])=C(CSc3nc(=O)c([O-])nn3C)CS[C@H]12)c1csc(N)n1.O.O.O.O.O.O.O.[Na+].[Na+].[Na+].[Na+] [Ceftriaxone sodium] | 1.62
CC(C)Cc1ccc(C(C)C(=O)O)cc1 (stereo not given) [Ibuprofen] | 0.624
Cc1cccc(C)c1OCC(=O)N[C@@H](Cc1ccccc1)[C@@H](O)C[C@H](Cc1ccccc1)NC(=O)[C@H](C(C)C)N1CCCNC1=O [Lopinavir] | 0.969
C[C@@H]1CCN(C(=O)CC#N)C[C@@H]1N(C)c1ncnc2[nH]ccc12 [Tofacitinib] | 1.34
CN(C/C=C/c1ccccc1)Cc1cccc2ccccc12.Cl [Naftifine hydrochloride] | 1.3
Nc1ncn([C@H]2C[C@H](O)[C@@H](CO)O2)c(=O)n1 [Decitabine] | 1.67
C[C@H]1C[C@@H]2[C@H]([C@@H](O)C[C@@]3(C)[C@H]2CC[C@]3(O)C(=O)CO)[C@@]2(C)C=CC(=O)C=C12 [Methylprednisolone] | 0.882
NC(=O)N1c2ccccc2C=Cc2ccccc21 [Carbamazepine] | 0.95
O=C(CCCCCCC(=O)Nc1ccccc1)NO [Vorinostat] | 0.409
COc1ccccc1OCC(O)COC(N)=O (stereo not given) [Methocarbamol] | 1.84
CC(=O)[C@H]1CC[C@H]2[C@@H]3CCC4=CC(=O)CC[C@]4(C)[C@H]3CC[C@]12C [Progesterone] | 0.682
